Hit rate of the full screen: of about 69,000 compounds, about 8,600 (12%) showed an effect of 50% or more. For the sample, strong results were picked, then their nearest neighbours and some compounds at random.

The subject of this assay is Plasmodium berghei. The experiment in a line: Screen against P. berghei liver stage (PbLuc), transformed with Luciferase, at 10uM. It is filed as functional, HepG2. The following applies: tested at 10 uM.
Take `O=C([C@H]1C[C@H]2OCC[C@H]2N(Cc2ccccc2F)C1)N1CCCCO1`: the INHIBITION is recorded as 59%.

In the case of `CCNC(=O)c1ccc(NC(=O)N(C)Cc2cc(C)on2)cc1`, the INHIBITION is given as -41.4%. The result for `COCCN1CCCC1(C)c1nc(C)cc(N)n1` (configuration not stated) reads -3.94%.

Turning to `Cc1[nH]ncc1C(C)NCc1cccnc1` (configuration not stated), the INHIBITION was 14.3%. The value for `CCc1nc(CN2CCN(c3ncnc4cc(F)ccc34)CC2)no1` was 91.8%. On to `CC1=N[C@@]2(CC[C@@H]3CN(CC(C)C)C[C@@H]32)C(=O)N1CC(C)C`, for which the INHIBITION amounted to 39.2%. The value for `Cc1ccc(NC(=O)Cn2ncc(SCC(N)=O)c(Cl)c2=O)c(F)c1` was 64.5%. The value for `Cc1noc(CN2CC=C(c3cnn(C4CCS(=O)(=O)C4)c3)CC2)n1` (configuration not stated) was 1.98%.

Consider `Cn1c(C2CC2)nc2cc(NC(=O)C3CC=CC3)ccc21`, for which the INHIBITION is given as -22.4%.

Take `Cc1cc(C2CCCN(CCNS(=O)(=O)c3ccccc3)C2)n[nH]1` (configuration not stated): the INHIBITION is given as 11.9%. The result for `CN(C)S(=O)(=O)c1ccc2c(c1)N(Cc1nccn1C)CCC2` reads 41.4%; that for `O=C1NC2(CCN(Cc3ccoc3)CC2)CC1c1ccncc1` (configuration not stated), 32.4%; that for `CN1N=C(C(=O)N(Cc2ccco2)C2CCCC2)CCC1=O`, 46.1%. On to `Cc1csc(C(Cc2ccsc2)NC(=O)CN(C)Cc2cccnc2)n1` (configuration not stated), for which the INHIBITION was 42.6%. The result for `CN(Cc1nnc(C2CC2)o1)C1CCN(CCc2cccs2)C1` (configuration not stated) reads 56.7%; that for `O=C(C1=CCCC1)N1CCC[C@]2(C[C@@H](Oc3ncccc3F)CO2)C1`, 23.5%; that for `N#Cc1ccccc1C(=O)N1C[C@@H]2CC[C@H]1CN(Cc1ccccc1)C2`, 27.6%. The value for `COc1ccc(OC)c(C2CCN(C(=O)C3CCN(C(C)C)CC3)C2)c1` (configuration not stated) was 53.3%; that for `O=C(CCn1cncn1)NC1CCc2nccn2C1` (configuration not stated) was -3.7%. For `CCN1CCCc2cc(-c3cncn3C(C)CN3CCOCC3)ccc21` (configuration not stated), the INHIBITION is given as 27.6%. The result for `Cc1cccc(SC2CCN(C(=O)CCCS(N)(=O)=O)CC2)c1` reads 32.8%; that for `CCOCCCNC(=O)CN(c1cccc(F)c1)S(C)(=O)=O`, 30%; that for `O=C(O)[C@@H]1CN(C(=O)c2ccc(Cl)cc2)C[C@H]1c1cccc(F)c1`, 13.3%. Consider `CC(C)c1nc(CN(C)S(=O)(=O)c2cccs2)cs1`, for which the INHIBITION was 55.4%.

For `N#CCCN(C(=O)CN1CCCC1C1CCCCC1)c1ccccc1` (configuration not stated), the INHIBITION is 5.14%. The result for `CC(C)NCc1cccnc1N1CCN(c2ccccn2)CC1` reads 37.7%; that for `O=C(NCC1CCC1)c1ccc(-n2ccnc2)nn1`, -15%; that for `N#CC1(C(=O)NCc2ccc(F)cc2)CCCC1`, -22.1%. Consider `O=C(CCc1nnc(-c2ccccc2)o1)N1CCCC1c1ccc[nH]1` (configuration not stated), for which the INHIBITION turned out to be -14.9%.

`Cc1cccc(C(=O)N2CCC(C(=O)c3cc(F)ccc3F)CC2)n1`: the INHIBITION was found to be 11.6%. The value for `CCOC1CC2(CCN(C(=O)COC)CC2)c2cc(F)ccc21` (configuration not stated) was 19.8%.

With `CC(C)Cc1noc(CN2CCOCC2C)n1` (configuration not stated), the INHIBITION worked out at 51%. Regarding `N#Cc1ccc(NCCCN2C(=O)COc3ccccc32)nc1`, the INHIBITION amounted to 15.3%. The result for `COc1ccc(CN(C)[C@@H]2CN(C(=O)c3cccnc3)C[C@H]2O)cc1` reads 52%; that for `COc1ccc(C(=O)N2CCCC2c2cnn(C)c2)cn1` (configuration not stated), -11.9%. As to `COCc1cccc(CNC(=O)CNc2ccccc2C(C)=O)c1`, the INHIBITION was 11.4%. Turning to `CC(Cn1ccnc1)NC(=O)NCCc1ccccn1` (configuration not stated), the INHIBITION is 46.5%. As to `CNC(=O)N1CC[C@@H]2CN(Cc3cccc(Cl)c3)S(=O)(=O)[C@@H]2CC1`, the INHIBITION came out at -2.17%. The result for `CCc1nc2c(N3CCC4(CC3)CC(=O)N(CC(C)C)C4)ncnc2o1` reads 87.2%; that for `CCc1cnc(NCCS(=O)(=O)N(C)C)nc1`, 61.3%.

Take `Cc1cnc(CNC(=O)C2CCOc3ccccc3C2)cn1` (configuration not stated): the INHIBITION was -3.83%. The result for `COC(=O)c1oc(CNC(C)(C)CO)cc1C` reads -3.35%; that for `CC(=O)Nc1nc(C2CCN(C(C)=O)CC2)cs1`, 27.9%; that for `OC1(CNc2cccc(F)c2)CCNCC1`, 28.5%. The value for `OCC1CCN(Cc2cc3c(cc2Br)OCCO3)CC1` was 34.5%. The result for `c1c(CN2CCCC2)nc2n1CCN(C1CCOCC1)C2` reads 54.4%; that for `CC(C)CN1CCC(N2CCC(C(=O)N(C)C)CC2)CC1`, 18.6%; that for `CCN(Cc1cccc(-c2ccncc2)c1)S(C)(=O)=O`, 29.6%. Take `CC(C)NC(=O)c1cc(-c2ccc(S(C)(=O)=O)cc2)c2cnn(C)c2n1`: the INHIBITION was found to be 94.6%. Take `CCOc1ccnc(N2CCN(C(=O)c3ccoc3)CC2)n1`: the INHIBITION is recorded as 23.7%. In the case of `CC(c1ccco1)N(C(=O)CNc1ccc(C#N)cc1)C1CC1` (configuration not stated), the INHIBITION is on record as 21.5%. The value for `CCc1ccc(C(=O)N2CCCC(CNS(C)(=O)=O)C2)o1` (configuration not stated) was -26.6%.

For the origin of these results see ChEMBL document CHEMBL4513216, “Probing the Open Global Health Chemical Diversity Library for Multistage-Active Starting Points for Next-Generation Antimalarials” (ACS Infect Dis, 2020).
